This note sets out measurements from PubChem BioAssay (NCI).

Among the test systems are NCI-H23 lung; NCI-H226 lung; NCI-H322M lung; HOP-62 NSCLC; NCI-H460 lung; NCI-H522 lung; A549/ATCC NSCLC; 786-0 renal; COLO 205 colon.
What all share (test): NCI-60 one-dose screen, 48 h (100 = growth as untreated, 0 = no growth, -100 = all killed)
Settings in all cases: 10 µM unless noted

The panel holds about 83,000 compounds, 20% with a hit somewhere; the sample as a whole holds those more often.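 Growth was measured after 48 h exposure to one concentration of compound in 96-well plates. Values under 10 count as active.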 Values without a mark were called inactive. Calls of active or inactive are those of the source.

For the compound `CC(C)c1nc2ccccc2n1CC(=O)N/N=C/c1cccc(O)c1`, the growth in the assay on NCI-H23 lung was 101%; in the assay with NCI-H226 lung, 105%; in the assay with NCI-H322M lung, 93.2%; in the assay with HOP-62 NSCLC it was 97.4%; in the assay with NCI-H460 lung, 102%; in the assay with NCI-H522 lung, 86.6%. Moreover, the growth in the assay on A549/ATCC NSCLC is 97.5%; in the assay with 786-0 renal, 95.6%; in the assay on COLO 205 colon, 108%.

As to `CNC(=O)OC1C(O[C@H]2C[C@H]3[C@@H]4CC=C5C[C@@H](O)CC[C@]5(C)[C@H]4CC[C@]3(C)[C@H]2[C@H](C)C(=O)CCC(C)C)OCC(O)C1OC1OCC(O)C(O)C1OC(=O)c1ccc(OC)cc1` (stereo partly specified), the growth was 39.3% in the assay on NCI-H23 lung; 3.4% (active) with NCI-H226 lung; 57.6% with NCI-H322M lung; 0.544% (active) in the assay with HOP-62 NSCLC; 1.55% (active) with NCI-H460 lung; -35.8% (active) in the assay with NCI-H522 lung. In addition, the growth is 11.5% in the assay on A549/ATCC NSCLC, -14.3% (active) with 786-0 renal and -42.8% (active) in the assay on COLO 205 colon.

For the compound `O=C1NN(C(=O)c2ccccc2)C(c2ccc(Cl)c(Cl)c2)=C/C1=C\c1ccccc1[N+](=O)[O-]`, the growth was -16.9% [6.75 µM] (active) with NCI-H23 lung; -10.3% [6.75 µM] (active) in the assay on NCI-H226 lung; 27.1% [6.75 µM] with NCI-H322M lung; 37.8% [6.75 µM] with HOP-62 NSCLC; -25% [6.75 µM] (active) in the assay on NCI-H460 lung; -11.1% [6.75 µM] (active) in the assay on NCI-H522 lung. The growth was 14.4% [6.75 µM] in the assay on A549/ATCC NSCLC, 31.1% [6.75 µM] in the assay with 786-0 renal and -79.4% [6.75 µM] (active) in the assay on COLO 205 colon.

For the compound `NC(=O)N/N=C\c1ccc([N+](=O)[O-])o1`, the growth with NCI-H23 lung is 99.6%; with NCI-H226 lung, 101%; in the assay on NCI-H322M lung, 117%; in the assay with HOP-62 NSCLC it was 96.7%; in the assay with NCI-H460 lung, 105%; in the assay on NCI-H522 lung, 95.8%. Besides, the growth is 97.1% with A549/ATCC NSCLC, 107% with 786-0 renal and 117% in the assay on COLO 205 colon.

Regarding `NC(N)=NC1CCCCC1`, the growth in the assay with NCI-H23 lung was 101%; in the assay with NCI-H226 lung, 101%; in the assay with NCI-H322M lung, 102%; in the assay with HOP-62 NSCLC, 108%; in the assay on NCI-H460 lung, 113%; with NCI-H522 lung, 85.8%. Moreover, the growth in the assay with A549/ATCC NSCLC was 94.1%; with 786-0 renal, 98.1%; with COLO 205 colon, 118%.

Regarding `CCCCCCCCCCCCNC(=O)N[C@H](C(=O)N[C@H]1/C=C/OCCNC(=O)/C=C/[C@H](C(C)C)NC1=O)C(C)C`, the growth in the assay on NCI-H23 lung was 60.4%; with NCI-H226 lung, -3.01% (active); in the assay on NCI-H322M lung it was 97.1%; with HOP-62 NSCLC it was 76.7%; with NCI-H460 lung, 82.6%; in the assay with NCI-H522 lung, 47.6%. In addition, the growth is 94.7% with A549/ATCC NSCLC, 99.8% with 786-0 renal and 103% with COLO 205 colon.

Take `COc1cc(C2CC(=O)Nc3c2cnn3C)cc(OC)c1OC` (stereo unspecified): the growth in the assay on NCI-H23 lung is 108%; with NCI-H226 lung it was 104%; in the assay on NCI-H322M lung, 100%; in the assay on HOP-62 NSCLC, 98.2%; in the assay on NCI-H460 lung, 117%; in the assay with NCI-H522 lung, 101%. Besides, the growth was 107% in the assay on A549/ATCC NSCLC, 103% in the assay on 786-0 renal and 110% in the assay on COLO 205 colon.

In the case of `C=C(C)[C@@H]1CC[C@]2(C(=O)O)CC[C@]3(C)[C@H](CC[C@@H]4[C@@]5(C)C[C@@H](CC#Cc6ccc(C(C)=O)s6)[C@H](O)C(C)(C)[C@@H]5CC[C@]43C)[C@@H]12`, the growth in the assay on NCI-H23 lung is 60.9%; in the assay with NCI-H226 lung, 77.1%; with NCI-H322M lung, 41.3%; in the assay with HOP-62 NSCLC it was 50%; in the assay with NCI-H460 lung it was 42.7%; in the assay with NCI-H522 lung, 26%. Also, the growth is 6.44% (active) in the assay with A549/ATCC NSCLC, 58.6% in the assay on 786-0 renal and 59.5% in the assay with COLO 205 colon.

With `COc1ccc2[nH]cc(C3(c4c[nH]c5ccc(OC)cc45)C(=O)Nc4ccc(Cl)cc43)c2c1`, the growth with NCI-H23 lung is 80.3%; in the assay on NCI-H226 lung, 108%; in the assay on NCI-H322M lung it was 85.5%; in the assay with HOP-62 NSCLC it was 85.2%; in the assay on NCI-H460 lung, 6.57% (active); in the assay with NCI-H522 lung, 65.7%. Moreover, the growth with A549/ATCC NSCLC was 63.6%; in the assay on 786-0 renal, 74.1%; in the assay with COLO 205 colon, 69.2%.

For `COc1ccc(C2NC(=O)c3cc4c(cc3N2)OCO4)cc1` (stereo unspecified), the growth in the assay with NCI-H23 lung was 8.1% (active); in the assay on NCI-H226 lung, 5.1% (active); in the assay with NCI-H322M lung, 50.4%; with HOP-62 NSCLC, 27.8%; in the assay with NCI-H460 lung it was 5.06% (active); in the assay on NCI-H522 lung, -48.7% (active). Moreover, the results for the growth with A549/ATCC NSCLC, in the assay on 786-0 renal and in the assay with COLO 205 colon were 18.9%, 37.1% and -22.1% (active), respectively.

For the compound `NC(N)=N/N=C/c1cccc(Cl)c1Cl`, the growth is 86.9% in the assay with NCI-H23 lung; 84.8% in the assay on NCI-H226 lung; 96.9% in the assay on NCI-H322M lung; 82.5% with HOP-62 NSCLC; 64.2% in the assay with NCI-H460 lung; 80.8% with NCI-H522 lung. The growth with A549/ATCC NSCLC was 87.9%; with 786-0 renal, 83.6%; in the assay on COLO 205 colon it was -33.1% (active).

On to `COc1ccc(-c2nc3ccccc3n3cccc23)cc1`, for which the growth was 86.1% in the assay on NCI-H23 lung; 94.7% in the assay with NCI-H226 lung; 96.6% in the assay with NCI-H322M lung; 116% in the assay with HOP-62 NSCLC; 112% in the assay with NCI-H460 lung; 101% in the assay with NCI-H522 lung. The growth was 102% in the assay on A549/ATCC NSCLC, 100% in the assay on 786-0 renal and 120% in the assay on COLO 205 colon.

For `CN(C)CC(=O)c1ccc2cc(Br)c3ccccc3c2c1`, the growth with NCI-H23 lung is 74.1%; in the assay with NCI-H226 lung, 88.1%; in the assay with NCI-H322M lung, 75.7%; in the assay on HOP-62 NSCLC, 83.2%; with NCI-H460 lung, 59.4%; with NCI-H522 lung it was 9.3% (active). The growth in the assay with A549/ATCC NSCLC was 51.5%; in the assay with 786-0 renal, 47.4%; with COLO 205 colon, 74.1%.

For `CCCC(CCC)(C(N)=O)C(=O)O`, the growth with NCI-H23 lung is 105%; in the assay with NCI-H226 lung, 98.5%; in the assay on NCI-H322M lung, 111%; in the assay on HOP-62 NSCLC it was 98.6%; in the assay with NCI-H460 lung, 115%; in the assay on NCI-H522 lung, 97.2%. Further, the growth with A549/ATCC NSCLC is 97.8%; with 786-0 renal, 113%; with COLO 205 colon, 106%.
